We go through 40 compounds from PubChem BioAssay (NCI).

Each structure is given as a SMILES string. This is part of a sample that, as a whole, favours compounds with a hit. Of some 83,000 tested, about 20% had one in any assay.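 Cell lines were cultured in 96-well plates, exposed to a single compound concentration, and assessed for percent growth 48 hours later.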 A number with no mark means an inactive call. The source made the active and inactive calls. How the source made its calls: active means growth percent below 10; inactive means the rest.

This assay deals with MDA-MB-468 breast. The assay can be described thus: NCI-60 one-dose screen, 48 h (100 = growth as untreated, 0 = no growth, -100 = all killed). Particulars: 10 µM unless noted.
Turning to `Brc1ccc2c(c1)c(-c1nc(-c3c[nH]c4ncccc34)cs1)cn2CCN1CCOCC1`, the growth was 34.2%.

Turning to `COC(=O)C12CC(NC(=O)c3csc([C@@H](C[C@H](C(C)C)N(C)C(=O)[C@@H](NC(=O)[C@H]4CCCCN4C)C4CC4)OC(C)=O)n3)(C1)C2`, the growth was 30.1%.

Turning to `CC1=CC(=Nc2ccc(N(CCCl)CCCl)cc2)C=C(C)C1=O`, the growth is -66.3% (active).

Consider `O=C(c1cccc(O)c1O)c1cn(Cc2ccc(F)cc2)c2cccc(O)c12`, for which the growth was 27%.

As for `Cc1cc(CCl)c(C)cc1CCl`, the growth was -59.9% (active).

For `C=CCCCN=C=S`, the growth is 33.9%.

On to `COC(=O)[C@@H](C)C[C@H](Cc1ccccc1)NC(=O)c1nc([C@@H](C[C@H](C(C)C)N(C)C(=O)[C@@H](NC(=O)[C@H]2CCCCN2C)C(C)C)OC(C)=O)sc1C(C)C`, for which the growth was 20.7%.

For the compound `COc1cccc2c1c(C(=O)c1ccco1)cn2Cc1ccc(F)cc1`, the growth was 103%.

`CCOC(=O)C(Cc1ccc(N(CCCl)CCCl)cc1)NC(=O)C(CC(C)C)NC(C)=O` (stereo not given): the growth was -45.6% (active).

For `OCCN=Cc1c[nH]c2ccccc12`, the growth is 119%.

As for `CC(C)(NC(=O)c1nn(CCCCCF)c2ccccc12)c1ccccc1`, the growth is 93.9%.

On to `Cc1cc(N(CCCl)CCCl)ccc1C=Nc1ccc(-c2csc(-c3ccccc3)n2)cc1`, for which the growth is 3.69% (active).

Consider `COc1ccc(CN)cc1OC`, for which the growth is 114%.

With `COc1cc2c(c(OC)c1OC)-c1ccc([O-])c(=O)cc1[C@@H](NC(C)=O)CC2.COc1cc2c(c(OC)c1OC)-c1ccc([O-])c(=O)cc1[C@@H](NC(C)=O)CC2.[Cu+2]`, the growth is 2.02% (active).

As to `O=C1C2CC=CCC2C(=O)N1SC(Cl)(Cl)Cl` (stereo not given), the growth is 103%.

Regarding `O=[N+]([O-])c1cnc[nH]1`, the growth was 108%.

On to `CCN(CC)CCn1c(=O)n(C)c2ccccc21`, for which the growth is 100%.

Regarding `CN1CCC2(CC1)C(C#N)C(=O)NC(=O)C2C#N` (stereo not given), the growth is 102%.

Consider `COc1ccc(C2SCC(=O)Nc3c2c(C)nn3-c2nc3ccc(C)cc3s2)cc1O` (stereo not given), for which the growth was 23.4%.

`CC(C)(NC(=O)O[C@@H]1CN2CCC1CC2)c1csc(-c2ccc(F)cc2)n1`: the growth was 85.2%.

With `Oc1ccc(O)c2c1C1(Cl)C(Cl)=C(Cl)C2(Cl)C1(Cl)Cl`, the growth is 4.54% (active).

Regarding `S=P(SP(=S)(c1ccccc1)c1ccccc1)(c1ccccc1)c1ccccc1`, the growth was 101%.

Regarding `CNC(=O)Oc1cc(C(C)C)ccc1Sc1ccc(C(C)C)cc1OC(=O)NC`, the growth was 56.5%.

Turning to `Cc1ccc(S(=O)(=O)C(Cl)(Cl)Cl)cc1`, the growth was 99.8%.

For `COc1ccc(/C=C\c2cc(OC)c(OC)c(OC)c2)cc1NC(=O)/C=C/c1cc(OC)c(OC)c(OC)c1`, the growth was 16.5%.

Regarding `C=C1[C@@H](C)[C@H]2[C@H](Cc3ccccc3)NC(=O)[C@]23[C@@H](O)/C=C/[C@@](C)(O)C(=O)[C@@H](C)C/C=C/[C@H]3[C@@H]1O`, the growth was -39% (active).

Consider `Nc1nc(N)c(-c2ccc(Cl)c(Cl)c2)c(/C=C/c2ccc(S(=O)(=O)F)cc2)n1`, for which the growth was 103%.

Turning to `NC(Cc1ccc2c(c1)OCO2)c1ccc2c(c1)OCO2` (stereo not given), the growth was 96%.

As for `COC(=O)[C@]12CCC(C)(C)C[C@H]1[C@H]1C(=O)C[C@@H]3[C@@]4(C)C[C@@]5(CC(C)(C)[C@@H]4CC[C@@]3(C)[C@]1(C)CC2)OO[C@@](C)(C(F)(F)F)O5`, the growth is 84.5%.

Regarding `CC[C@]12C=CCN3CC[C@@]4(c5ccc(OC)cc5N(C)[C@H]4[C@@](O)(C(=O)OC)[C@@H]1OC(=O)CCCN1CCN(CCCC(=O)O[C@@H]4[C@]5(CC)C=CCN6CC[C@@]7(c8ccc(OC)cc8N(C)[C@H]7[C@@]4(O)C(=O)OC)[C@@H]65)CC1)[C@@H]32`, the growth is -88.4% (active).

In the case of `CCN(CC)CCOc1c(C(C)C)cccc1C(C)C`, the growth is 88.1%.

Consider `COc1cc2c(O[C@@H]3OC[C@H](O)[C@H](O)[C@H]3O)c3c(c(-c4ccc5c(c4)OCO5)c2cc1OC)C(=O)OC3`, for which the growth was 59.3%.

With `Nc1ccc(OCCNS(=O)(=O)c2cccc(S(=O)(=O)F)c2)c(Cl)c1`, the growth was 94.6%.

For `NC(=O)c1cc([N+](=O)[O-])c(Cl)c([N+](=O)[O-])c1Cl`, the growth was -84.9% (active).

For the compound `COP(=S)(N1CC1)N1CC1`, the growth was 110%.

`CCCC(C)C1(CC)C(=O)NC(=O)N(C)C1=O` (stereo not given): the growth was 94.2%.

As for `CS(=N)(=O)CCC(N)C(=O)O` (stereo not given), the growth is 106%.

Turning to `COc1ccc2c(ccc3oc([N+](=O)[O-])cc32)c1`, the growth was -57.8% (active).

As for `COc1ccc(/C=C(/C(=O)N2CCCC2)c2cc(OC)c(OC)c(OC)c2)cc1N`, the growth is -4.72% (active).

Turning to `N#Cc1c(-n2c(Br)c(Br)c3cc(Br)ccc32)[nH]c2c(Br)cc(Br)cc12`, the growth was -16.3% (active).
